TTR transcr act – TTR transcription activation, primary screen | SH-SY5Y TTR promoter Gaussia luciferase, luminescence; 100% = recombinant luciferase protein wells | activation, % at 16.7 µM | hit rate 1.3% among 92,000;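 active means activation above the mean of all tested compounds plus 3 SD, cut at about 9.5% in these data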;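 further: cells exposed to compounds for one day before reading; 0% = median of all test compound wells on the plate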
HuH7 TTR inh – HuH7 TTR transcription inhibition, counter-screen. inhibition, % at 16.7 µM. HuH7 TTR promoter-Gaussia luciferase reporter, luminescence. hit rate 4% among 1,100. shares compounds with TTR transcr act;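 active means average inhibition above the solvent-only control wells' mean plus 3 SD, cut at about 15% in these data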;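 further: 0% = cells with DMSO only and 100% = cells with inhibitor control FD; inhibitors lower well luminescence so higher value means more inhibition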
TTR act confirm – confirmation of human transthyretin transcription activators; activation, % at 16.7 µM; 1,100 tested, under 10 active; SHSY5Y TTR promoter Gaussia luciferase, luminescence; 100% = purified Lucia enzyme wells, no cells; AID 1117280; shares compounds with TTR transcr act;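 active means mean activation above a set limit taken from the earlier primary screen, cut at about 11% in these data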;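 further: 0% = DMSO-treated cells and 100% = recombinant Lucia luciferase without cells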
Numbers without * were called inactive. Shown is part of a subset that was picked to be rich in hits.

SMILES	TTR transcr act	others
COc1ccc(/C=C/C(=O)NCc2ccc3c(c2)OCO3)cc1OC	0.5
COCCNC(=O)C1c2cc(OC)c(OC)cc2C(=O)N(C)C1c1cccnc1 (stereo not given)	3.0
COc1ccc(C(C)=O)cc1CSc1nnc2c(Cl)cc(Cl)cn12	0.8
CC(=O)c1csc(Nc2ccccc2Cl)n1	12.2*	HuH7 TTR inh=-13.4;TTR act confirm=-0.2
O=C(CNC(=O)c1ccccc1)NCC(=O)OCC(=O)c1ccccc1Cl	1.6
Cc1cc(C)n(CCNC(=O)c2ccco2)n1	-0.2
O=C(NC1CCCCC1)c1ccc(CS(=O)Cc2ccccc2Cl)o1 (stereo not given)	1.3
CCOC(=O)c1ccccc1NC(=O)C(C)Oc1ccccc1 (stereo not given)	-1.6
Cc1nc(NCCCn2ccnc2)c2oc3ccccc3c2n1	48.5*	HuH7 TTR inh=-0.9;TTR act confirm=0.7
CCN(CC)C(=O)C1=C(C)N(Cc2ccc(OC)cc2)C(=O)C(CC(=O)NCc2cccs2)C1 (stereo not given)	23.2*	HuH7 TTR inh=-17.6;TTR act confirm=0.5
O=C(Nc1ccc2oc(-c3ccncc3)nc2c1)c1ccc(F)cc1	-1.5
C[C@H]1[C@@H](OC(=O)Nc2ccc(Cl)cc2)CC[C@@]23CCCN2C(=O)CCC[C@@H]13	-0.7
O=C(NCCc1ccccc1)OCc1cn(-c2cccc(Cl)c2)nn1	2.5
O=C1CN(C(=O)NCC(=O)N[C@H](C(=O)O)c2ccccc2)c2ccccc2N1	0.8
CS(=O)(=O)N1N=C(c2ccco2)CC1c1ccc(Br)cc1 (stereo not given)	17.7*	HuH7 TTR inh=-18.6;TTR act confirm=-0.2
CN1CCC(N[C@@H](Cc2c[nH]c3ccccc23)C(=O)NCCCc2ccccc2)(C(=O)NCCc2c[nH]c3ccccc23)CC1	5.8
C[C@H]1[C@@H](OC(=O)NC2CCCCC2)CC[C@@]23CCCN2C(=O)CCC[C@@H]13	0.7
COC(=O)[C@H]1C[C@@H]1[C@H](NC(=O)c1cc(C)on1)c1ccccc1	4.1
CCN1C(=O)[C@@H]2[C@H](C1=O)[C@@H]1C(=O)Nc3ccccc3C(=O)N1[C@@H]2c1ccc(OC)cc1	10.7*	HuH7 TTR inh=-11.7;TTR act confirm=-0.1
CCOC(=O)c1cnc2c(-c3ccccc3)cnn2c1C	12.6*	HuH7 TTR inh=-2.5;TTR act confirm=4.5
Cc1ccc(NC(=O)c2ccccc2-c2ccc(C(F)(F)F)cc2)cc1S(=O)(=O)N1CCOCC1	-2.4
COc1ccc(NC(=O)c2cc(C)on2)cc1	12.6*	HuH7 TTR inh=6.9;TTR act confirm=-0.8
O=C(CSC(=S)N1CCCC1)c1ccccc1	0.0
Cc1ccccc1NCC(=O)N/N=C/c1c[nH]c2ccccc12	-2.4
COc1ccc(S(=O)(=O)NCc2cccnc2)c(Cl)c1Cl	2.9
SMILES	TTR transcr act	others
COc1ccc2c3c([nH]c2c1)C1=NCC[C@]12c1ccccc1N=CN2CC3	-1.3
CC1(C)COC(c2ccccc2Cl)OC1	0.1
COc1ccccc1C(=O)NCCC(=O)N1CC=C(c2ccccc2)CC1	2.8
CCn1cnc2c1c(=O)n(CC(=O)O)c(=O)n2Cc1ccccc1	4.7
COC(=O)[C@H](Cc1ccccc1)NP(=O)(OC)[C@@H](C)NC(=O)OCc1ccccc1 (stereo not given in full)	-0.1
Cc1cc(C)n(CC(O)COc2cccc(OCC(O)Cn3nc(C)cc3C)c2)n1 (stereo not given)	-4.2
CCN1CCN(Cc2ccc(NC(=O)c3ccc(C)c(NC(=O)c4cc(-c5ccc(Br)cc5)n[nH]4)c3)cc2C(F)(F)F)CC1	-3.7
CCOc1cc(/C=C(\C#N)C(=O)NCC2CCCO2)ccc1O (stereo not given)	6.2
COc1cc(CCC(=O)Nc2c(C(=O)N3CCN(c4ccccc4)CC3)oc3ccccc23)on1	1.3
Cc1ccccc1CC(=O)N1CCCC(CCC(=O)N2CCN(c3ccccn3)CC2)C1 (stereo not given)	11.5*	HuH7 TTR inh=-1.2;TTR act confirm=0.3
CCN1C(=O)[C@H]2[C@@H](c3ccc(OC)cc3)N[C@]3(CCCN(Cc4ccccc4)C3=O)[C@H]2C1=O	-0.4
O=C1CC(NNc2ccccc2)C(=O)N1c1ccccc1 (stereo not given)	11.1*	HuH7 TTR inh=2.5;TTR act confirm=-1.0
COc1ccc([C@@]23CCN=C2c2[nH]c4ccccc4c2CCN3)c(N)c1	-1.0
C/C(=N/NC(=O)c1cccs1)c1cccs1	1.1
O=C(CSc1nnc(CNC(=O)c2c(F)cccc2F)o1)Nc1ccc2c(c1)OCO2	-1.8
O=C(Nc1ccc(N2C(=O)[C@@H]3[C@H](C2=O)[C@@H]2C=C[C@H]3C2)c(Cl)c1)c1ccccn1	-1.5
C[C@H]1CN(CCc2ccccc2)C(=O)[C@@H]1CC(=O)Nc1ccccc1	-0.2
O=C(O)c1ccc(-c2nc3scc(-c4ccccc4)c3c(=O)[nH]2)cc1	5.1
O=C(Nc1ccccc1)Nc1nc2ncccn2c1-c1ccc(C(F)(F)F)cc1	-1.7
COc1ccc(CCC(=O)NNC(=O)Nc2ccc(C(C)C)cc2)cc1	-1.0
CCCN(CCC)Cc1cc(=O)oc2cc(C)c(C)cc12	-1.5
COCc1nc2sc3c(c2c(=O)[nH]1)CCCC3	2.0

Screening data deposited in PubChem BioAssay by The Scripps Research Institute Molecular Screening Center.
